Compound activity as filed in PubChem.
Hits are enriched below; roughly 6.9% of the tested compounds scored in any of these assays.
VDR inh: vitamin D3 receptor (human) inhibition | P11473 | VDR-SRC2-3 peptide fluorescence polarization, 2 h | Potency, µM, for inactives: max response, negative = inhibition, usual class: inhibitors | actives 0.93% (n = 400,000); also: % is scaled to controls: 0 for no effect and ±100 for the full control effect
Target sequence (P11473 whole entry, looked up): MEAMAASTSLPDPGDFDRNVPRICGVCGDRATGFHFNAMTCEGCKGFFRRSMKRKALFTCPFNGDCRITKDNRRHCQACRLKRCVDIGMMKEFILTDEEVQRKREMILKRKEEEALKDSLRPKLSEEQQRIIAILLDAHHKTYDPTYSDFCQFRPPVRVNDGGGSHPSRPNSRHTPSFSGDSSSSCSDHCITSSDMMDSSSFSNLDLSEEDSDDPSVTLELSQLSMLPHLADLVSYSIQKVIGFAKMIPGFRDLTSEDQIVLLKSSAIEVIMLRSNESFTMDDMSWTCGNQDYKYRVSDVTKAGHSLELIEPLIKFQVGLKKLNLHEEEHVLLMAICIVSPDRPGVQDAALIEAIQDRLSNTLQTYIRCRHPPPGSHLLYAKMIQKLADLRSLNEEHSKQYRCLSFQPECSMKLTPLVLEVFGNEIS
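Signal is fluorescence polarization, reporting how far test compounds block the interaction of VDR with the SRC2-3 coregulator peptide after a 2 h room-temperature incubation.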
HP1b chromo inh: blocks HP1-beta chromodomain binding to methylated histone tails. P83916. AlphaScreen HP1-beta / biotin-H3K9me3 peptide binding. Potency, µM (top dose mostly 114 µM), for inactives: at the top dose activity change, negative = inhibition, actives largely listed as inhibitors. actives 0.56% (n = 390,000); also: nearly all actives have a fitted effect of over 70% in size
Target sequence (P83916 whole entry, looked up): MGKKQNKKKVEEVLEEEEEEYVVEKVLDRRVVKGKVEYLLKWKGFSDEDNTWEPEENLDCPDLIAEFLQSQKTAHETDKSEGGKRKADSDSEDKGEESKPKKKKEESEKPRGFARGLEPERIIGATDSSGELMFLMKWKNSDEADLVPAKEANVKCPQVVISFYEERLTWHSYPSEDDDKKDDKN
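Compound inhibition of the preformed complex between 50 nM HP1-beta and 50 nM biotinylated H3K9me3 peptide was read by AlphaScreen. Buffer was PBS pH 7.4 with 0.01% Tween-20. Incubations ran 30 min at room temperature, with 10 ug/mL donor/acceptor beads.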
JMJD2A Tudor inh: blocks the human JMJD2A Tudor domain; O75164; AlphaScreen JMJD2A-Tudor / H3K4me3 peptide binding; Potency, µM (highest dose often 114 µM), for inactives: top-dose activity change, negative = inhibition, most hits filed as inhibitors; actives 4.4% (n = 390,000); also: % is scaled to controls: 0 for no effect and ±100 for the full control effect; nearly all actives have a fitted effect of over 50% in size
L3MBTL1 block: L3MBTL1 (human) inhibition; Q9Y468; AlphaScreen L3MBTL1–H3K9me1 peptide binding; Potency, µM (doses to about 57.1 µM), inactives show at the top dose activity, negative = inhibition, hits mostly inhibitors; actives 0.66% (n = 230,000); also: % is scaled to controls: 0 for no effect and ±100 for the full control effect; nearly all actives have a fitted effect of over 60% in size
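L3MBTL1 (50 nM) pre-complexed 30 min with biotinylated H3(1-15)K9me1 peptide (75 nM), then compounds added for 30 min at room temperature; AlphaScreen streptavidin donor/nickel chelate acceptor beads (10 ug/mL final) read after 30 min dark incubation.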
BAZ2B block: BAZ2B (human) inhibition. actives 4.4% (n = 360,000). AlphaScreen BAZ2B-H3K14Ac peptide displacement. Potency, µM (highest dose often 114 µM), for inactives: top-dose activity change, negative = inhibition, hits mostly inhibitors; also: % is scaled to controls: 0 for no effect and ±100 for the full control effect; nearly all actives have a fitted effect of over 60% in size
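AlphaScreen displacement: compounds (up to 110uM) incubated 30 min at room temperature with a preformed 50 nM BAZ2B/50 nM biotinylated H3K14Ac peptide complex in PBS pH 7.4 with Tween-20. Donor and acceptor beads at 10 ug/mL final added, 20 min light-protected before reading.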
PLK1 PBD block: inhibitors of human PLK1 polo-box domain binding | actives 2.8% (n = 360,000) | P53350 | Plk1 PBD binding of FITC phosphopeptide, fluorescence polarization | Potency, µM, without a hit: max response, negative = inhibition, most hits filed as inhibitors; also: series mostly up to about 57 µM; % is scaled to controls: 0 for no effect and ±100 for the full control effect; nearly all actives have a fitted effect of over 65% in size
* hit, by the source's call; ? = inconclusive; nt = no result shown; [ ] = remark or other dose. Calls follow the shape of the dose curve; as a rule, active = well fitted curve in the direction sought with a large enough effect; inconclusive = small, poorly fitted or top-dose-only effect, or another doubt; inactive = no such curve, though single readings can be large; an effect the other way counts as inactive or inconclusive. Potency is read from the fitted curve at half-maximal effect.

SMILES	VDR inh	HP1b chromo inh	JMJD2A Tudor inh	L3MBTL1 block	BAZ2B block	PLK1 PBD block
O=c1c(-c2cc(F)cc(F)c2)nc2cnc(N3CCOCC3)nc2n1C1CC1	-18%	nt	nt	nt	nt	nt
CN(C(=O)c1cccc(NC(=O)Cc2cccc(NC(=O)C3CCN(C(=O)c4ccccc4)CC3)c2)c1)C1CC1	-12%	37%	-6%	nt	nt	-1%
C=CCOc1ccccc1CNCc1ccc(F)cc1	-24%	36%	-1%	7%[11.4 µM]	-11%	-1%
Cc1cc(C)n2c(Nc3ccc4c(c3)OCCO4)c(CC(C)C)nc2n1	nt	nt	nt	nt	nt	-8%
CC1=NN(Cc2ccccc2)C(=O)C1C(c1ccncc1)C(C#N)C#N (stereo not drawn)	-7%	34%	-17%	nt	-39%	?
CCCCCCCCN1C(=O)[C@H](CC(=O)N2CCN(C(=O)c3ccco3)CC2)C[C@@]2(C(=O)OC)CC(C)(C)CC=C12	nt	nt	nt	nt	nt	0%
O=C(c1ccc(C(=O)N2CCN(c3ccccc3F)CC2)nc1)N1CCN(c2ccccc2F)CC1	21%	10%	79µM*	5%	-16%	2%
Cc1cc(Cl)c(OCCCNC2CCCC2)c(Br)c1	8%	-37%	22µM*	1%	?	0%
CC(=O)c1c(C)[nH]c(C(=O)OCC(=O)Nc2cccc(S(=O)(=O)N3CCCC3)c2)c1C	1%	7%	-22%	1%	56µM*	-1%
CCOC(=O)c1cc(NC(=O)c2ccc(F)cc2)c(=O)n2c1oc1ccc(Cl)cc12	1%	56%	-3%	nt	37%	nt
Cc1ccc(NC(=O)N2CCc3cc(S(=O)(=O)N4CCC(C)CC4)ccc32)cc1C	11%	31%	-6%	nt	1%	nt
CCCCN(CC)C(=O)c1oc2ccc(S(=O)(=O)N3CCCC3)cc2c1C	?	31%	?	nt	-12%	30µM*
COc1ccc(NS(=O)(=O)c2ccc(C)cc2)c([N+](=O)[O-])c1	?	?	-3%[11.4 µM]	-16%	-33%	27µM*
CN(C)c1ccc(C(=O)OCC(=O)NC2CCCCCC2)cc1	4%	13%	-18%	6%	nt	-10%
CCOC(=O)Cc1cc(=O)n2[nH]c(C)cc2n1	0%	11%	16µM*	25%[11.4 µM]	?	1%
CCOC(=O)c1cc(S(=O)(=O)NCc2cccc(Cl)c2)[nH]n1	2%	12%[57 µM]	-30%	nt	50µM*	nt
Clc1cc(Br)ccc1OCCN1CCOCC1	3%	?	0.79µM*	-3%	?	4%
Nc1nc(C(=O)N2CCOCC2)nn1S(=O)(=O)c1ccc(Cl)cc1	?	18%	14µM*	3%[11.4 µM]	-7%	27µM*
CC(C)c1cc(CNC(=O)c2ccc(OC3CCN(Cc4ccccn4)CC3)cc2)on1	-11%	2%	45µM*	nt	56µM*	-28%
CCOC(=O)c1c(-c2ccc(F)cc2)csc1NC(=O)C1CC=CCC1C(=O)O (stereo not drawn)	?	?	-25%	?	-31%	24µM*
CC(=O)NC1Sc2ccccc2N=C1c1ccccc1 (stereo not drawn)	79µM*	?	50µM*	nt	-4%	19µM*
O=[N+]([O-])c1cc2cccnc2c2ncccc12	-1%	20%	79µM*	?	22µM*	-18%
COc1ccc(CN(C(=O)c2ccc(-c3ccccc3)[nH]2)C(C(=O)NCC2CCCO2)c2ccc(C)o2)cc1 (stereo not drawn)	7%	-18%	?	-17%	45µM*	3%
CCCCCCc1ccc(C(=O)CCN(C)C)cc1	nt	nt	6%	nt	nt	nt
Brc1ccc(-c2csc(NNC3=NCCCCC3)n2)cc1	?	-22%	?	-20%	35µM*	?
SMILES	VDR inh	HP1b chromo inh	JMJD2A Tudor inh	L3MBTL1 block	BAZ2B block	PLK1 PBD block
O=C(COC(=O)Cc1ccsc1)Nc1cccc(F)c1	89µM*	33%	-14%	11%	6%	-6%
Cc1sc2nc(-c3ccccn3)[nH]c(=O)c2c1-c1ccccc1	?	18%	-14%	-32%	-3%	19µM*
Cc1ccc(Cl)cc1N1CCN(C(=O)C2CCN(S(=O)(=O)c3c(C)noc3/C=C/c3ccccc3F)CC2)CC1	0%	24%[57 µM]	-7%	nt	0%	nt
COc1ccc(CNc2nc(NCc3ccc(OC)cc3)n(S(C)(=O)=O)n2)cc1	-5%	20%	0%	nt	1%	-3%
CC1=NN(Cc2ccccc2)C(=O)C1C(c1ccc(Cl)cc1)C(C#N)C#N (stereo not drawn)	40µM*	?	?	-10%	?	7.5µM*
CCOc1cc(CN2CCN(S(=O)(=O)Cc3ccccc3)CC2)ccc1OC	-9%	9%	-5%	nt	0%	-8%
ClN=C1C=CC=CC1=NCl	nt	nt	nt	nt	nt	11µM*
C[C@@H](NC(=O)c1cc2c([nH]c3ccccc32)c(-c2ccccc2)n1)C(=O)O	-21%	31%	-13%	nt	?	?
NC(=S)NNc1cccc2cccnc12	?	-16%	10µM*	?	25µM*	?
O=C(NNC(=S)NC(=O)c1ccco1)c1ccc(NC(=O)c2ccccc2)cc1	7%	35%	12%[11.4 µM]	nt	nt	-22%
Cc1cc(C)[n+](-c2ccc(Oc3ccccc3)c(S(=O)(=O)[O-])c2)[nH]1	?	9%	50µM*	-3%	-17%	27µM*
COc1ccc2nc(C)cc(N/N=C/c3cccc(OC)c3O)c2c1	12%	?	50µM*	-14%	45µM*	0%
O=[N+]([O-])c1ccc(Oc2cccc(C(F)(F)F)c2)nc1	?	-5%	?	-8%	-20%	27µM*
O=C(CN(c1ccccc1Cl)S(=O)(=O)c1ccccc1)N/N=C/c1ccccc1C(=O)O	-12%	38%	-8%	-12%	-24%	-16%
Cc1csc2nc(COc3ccccc3NC(=O)c3ccco3)cc(=O)n12	-7%	48%	-10%	nt	-23%	nt
Cc1cc(S(=O)(=O)N2CCN=C2c2ccccc2)c(Cl)cc1Cl	-8%	39%	0%	4%	-3%	-3%
Cc1ccc(Nc2nc(N/N=C/c3c[nH]c4ccccc34)nc(N3CCOCC3)n2)cc1	-19%	-36%	45µM*	-24%	45µM*	-9%
CCn1c2ccccc2c2cc(NC(=O)CSc3nnc(-c4ccc(OC)c(OC)c4)n3N)ccc21	4%	13%	22%	-1%	-24%	-8%
